# Values without a mark were called inactive.
# What was measured:
# Experiment in all cases: log2 ratio of Biotin-Ahx-Ub-VS probe labelling (fragment/DMSO); higher = less target engagement (more negative = stronger competition), active = hit call of the paper (q ≤ 0.05, log2 ratio ≤ -1)
# Conditions in all cases: compound concentration: 200 uM; treatment time: 3 h
# ALG13 = target: T1, ALG13 (UniProt Q9NP73)
# T1 sequence (whole entry): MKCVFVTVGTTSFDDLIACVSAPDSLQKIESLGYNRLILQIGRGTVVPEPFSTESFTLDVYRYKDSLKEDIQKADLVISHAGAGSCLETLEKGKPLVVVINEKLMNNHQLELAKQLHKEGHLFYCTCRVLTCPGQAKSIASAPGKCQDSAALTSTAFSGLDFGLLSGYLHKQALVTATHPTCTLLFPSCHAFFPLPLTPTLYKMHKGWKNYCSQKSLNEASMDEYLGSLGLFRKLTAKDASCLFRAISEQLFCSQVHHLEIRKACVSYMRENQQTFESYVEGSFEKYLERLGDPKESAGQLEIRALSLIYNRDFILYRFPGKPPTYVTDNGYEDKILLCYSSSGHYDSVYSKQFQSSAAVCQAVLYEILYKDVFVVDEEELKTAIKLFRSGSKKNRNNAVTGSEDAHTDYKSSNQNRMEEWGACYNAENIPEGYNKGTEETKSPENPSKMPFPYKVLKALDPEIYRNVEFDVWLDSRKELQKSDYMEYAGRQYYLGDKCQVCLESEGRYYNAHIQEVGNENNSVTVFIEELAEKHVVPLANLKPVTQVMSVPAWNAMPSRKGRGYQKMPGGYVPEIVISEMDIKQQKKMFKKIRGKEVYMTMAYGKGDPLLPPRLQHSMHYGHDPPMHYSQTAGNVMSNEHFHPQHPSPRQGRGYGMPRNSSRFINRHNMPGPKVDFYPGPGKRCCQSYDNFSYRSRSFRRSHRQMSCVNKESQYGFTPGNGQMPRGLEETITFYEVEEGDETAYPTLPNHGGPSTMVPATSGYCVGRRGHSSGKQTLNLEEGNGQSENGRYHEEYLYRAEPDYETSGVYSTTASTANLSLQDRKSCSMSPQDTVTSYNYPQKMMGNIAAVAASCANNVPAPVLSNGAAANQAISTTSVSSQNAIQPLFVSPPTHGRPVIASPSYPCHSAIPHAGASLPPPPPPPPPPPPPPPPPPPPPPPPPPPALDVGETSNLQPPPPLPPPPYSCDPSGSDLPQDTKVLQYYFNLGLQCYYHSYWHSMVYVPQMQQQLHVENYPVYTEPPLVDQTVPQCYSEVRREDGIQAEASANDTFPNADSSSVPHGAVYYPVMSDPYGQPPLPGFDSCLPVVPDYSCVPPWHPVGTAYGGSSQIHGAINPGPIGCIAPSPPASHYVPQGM
# In short: (§1)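 HEK293T lysate (495 µg per sample, in Tris/CHAPS/IGEPAL buffer with protease inhibitors) was exposed in triplicate for 3 h to fragment at 200 µM or to vehicle, then to Biotin-Ahx-Ub-VS at 0.5 µM final for 1 h. Labelled DUBs were enriched on NeutrAvidin, digested with LysC and trypsin, and analysed by diaPASEF LC-MS/MS. Spectronaut label-free quantities were normalised to the global median, and values are average log2 ratios of fragment over vehicle from an unpaired t-test. Only proteins with ≥2 unique peptides were used.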
# ATXN3 = ATXN3 (UniProt P54252)
# In short: as §1
# BAP1 = target: T2, BAP1 (UniProt Q92560)
# T2 sequence (whole entry): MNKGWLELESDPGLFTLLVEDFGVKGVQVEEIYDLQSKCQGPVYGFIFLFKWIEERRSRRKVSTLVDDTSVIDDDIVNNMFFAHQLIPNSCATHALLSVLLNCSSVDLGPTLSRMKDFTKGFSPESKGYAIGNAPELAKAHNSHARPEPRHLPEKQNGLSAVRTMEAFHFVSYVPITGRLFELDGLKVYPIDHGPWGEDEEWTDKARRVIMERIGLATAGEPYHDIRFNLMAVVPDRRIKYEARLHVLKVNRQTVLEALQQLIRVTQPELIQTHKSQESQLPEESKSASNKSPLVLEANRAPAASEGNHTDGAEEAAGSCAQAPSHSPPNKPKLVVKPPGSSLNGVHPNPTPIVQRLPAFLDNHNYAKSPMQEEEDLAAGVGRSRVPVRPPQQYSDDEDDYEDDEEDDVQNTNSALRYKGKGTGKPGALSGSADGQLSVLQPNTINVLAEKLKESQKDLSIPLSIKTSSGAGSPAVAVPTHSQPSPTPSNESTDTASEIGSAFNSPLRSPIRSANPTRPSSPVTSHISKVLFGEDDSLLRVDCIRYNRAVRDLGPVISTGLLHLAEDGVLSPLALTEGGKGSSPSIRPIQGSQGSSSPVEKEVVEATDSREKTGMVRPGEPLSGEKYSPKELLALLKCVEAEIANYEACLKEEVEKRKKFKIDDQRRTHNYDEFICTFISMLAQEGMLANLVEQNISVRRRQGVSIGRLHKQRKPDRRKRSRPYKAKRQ
# In short: as §1
# EIF3F = EIF3F (UniProt O00303)
# In short: as §1
# EIF3H = EIF3H (UniProt O15372)
# In short: as §1
# FAM105A = target: T3, FAM105A (UniProt Q9NUU6)
# T3 sequence (whole entry): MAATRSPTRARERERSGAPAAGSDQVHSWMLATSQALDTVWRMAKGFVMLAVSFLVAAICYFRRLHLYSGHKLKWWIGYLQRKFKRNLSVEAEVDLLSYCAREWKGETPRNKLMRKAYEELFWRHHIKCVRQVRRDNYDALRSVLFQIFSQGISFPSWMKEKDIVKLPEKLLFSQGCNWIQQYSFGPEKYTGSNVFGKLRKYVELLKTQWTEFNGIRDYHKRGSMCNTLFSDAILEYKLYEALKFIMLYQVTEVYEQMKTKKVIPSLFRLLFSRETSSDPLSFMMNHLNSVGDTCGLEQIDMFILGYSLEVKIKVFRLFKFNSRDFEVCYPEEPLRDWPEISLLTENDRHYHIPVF
# In short: as §1
# OTUB1 = OTUB1 (UniProt Q96FW1)
# In short: as §1
# OTUD4 = target: T4, OTUD4 (UniProt Q01804)
# T4 sequence (whole entry): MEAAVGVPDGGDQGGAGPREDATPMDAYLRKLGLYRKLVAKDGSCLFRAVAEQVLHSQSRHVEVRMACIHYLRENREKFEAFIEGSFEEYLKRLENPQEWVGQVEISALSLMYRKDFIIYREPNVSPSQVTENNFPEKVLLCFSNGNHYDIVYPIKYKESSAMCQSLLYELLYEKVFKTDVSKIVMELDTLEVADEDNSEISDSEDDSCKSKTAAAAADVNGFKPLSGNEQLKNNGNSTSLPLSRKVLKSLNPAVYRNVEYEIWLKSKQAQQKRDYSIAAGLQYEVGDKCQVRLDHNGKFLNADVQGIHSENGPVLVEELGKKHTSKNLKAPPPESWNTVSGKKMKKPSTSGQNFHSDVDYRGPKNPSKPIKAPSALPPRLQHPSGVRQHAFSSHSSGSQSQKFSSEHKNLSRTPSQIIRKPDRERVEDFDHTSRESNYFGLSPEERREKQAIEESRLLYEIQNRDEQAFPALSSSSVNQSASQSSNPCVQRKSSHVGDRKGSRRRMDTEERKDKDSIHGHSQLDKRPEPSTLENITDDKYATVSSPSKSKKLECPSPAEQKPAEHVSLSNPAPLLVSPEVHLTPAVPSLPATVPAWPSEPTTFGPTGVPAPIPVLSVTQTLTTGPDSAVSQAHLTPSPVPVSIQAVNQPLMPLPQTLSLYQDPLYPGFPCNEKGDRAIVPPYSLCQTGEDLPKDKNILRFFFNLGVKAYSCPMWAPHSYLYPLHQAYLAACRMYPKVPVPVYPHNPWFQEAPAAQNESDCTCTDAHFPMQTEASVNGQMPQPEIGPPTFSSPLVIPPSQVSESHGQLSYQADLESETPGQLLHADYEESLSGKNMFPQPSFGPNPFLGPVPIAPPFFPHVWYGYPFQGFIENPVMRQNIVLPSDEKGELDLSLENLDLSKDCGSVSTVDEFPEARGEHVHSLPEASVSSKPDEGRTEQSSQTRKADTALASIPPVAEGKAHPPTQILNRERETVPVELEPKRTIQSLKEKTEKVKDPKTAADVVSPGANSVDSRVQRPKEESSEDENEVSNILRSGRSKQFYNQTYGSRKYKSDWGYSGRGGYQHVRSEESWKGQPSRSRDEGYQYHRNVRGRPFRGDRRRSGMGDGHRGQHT
# In short: as §1
# OTUD5 = target: T5, OTUD5 (UniProt Q96G74)
# T5 sequence (whole entry): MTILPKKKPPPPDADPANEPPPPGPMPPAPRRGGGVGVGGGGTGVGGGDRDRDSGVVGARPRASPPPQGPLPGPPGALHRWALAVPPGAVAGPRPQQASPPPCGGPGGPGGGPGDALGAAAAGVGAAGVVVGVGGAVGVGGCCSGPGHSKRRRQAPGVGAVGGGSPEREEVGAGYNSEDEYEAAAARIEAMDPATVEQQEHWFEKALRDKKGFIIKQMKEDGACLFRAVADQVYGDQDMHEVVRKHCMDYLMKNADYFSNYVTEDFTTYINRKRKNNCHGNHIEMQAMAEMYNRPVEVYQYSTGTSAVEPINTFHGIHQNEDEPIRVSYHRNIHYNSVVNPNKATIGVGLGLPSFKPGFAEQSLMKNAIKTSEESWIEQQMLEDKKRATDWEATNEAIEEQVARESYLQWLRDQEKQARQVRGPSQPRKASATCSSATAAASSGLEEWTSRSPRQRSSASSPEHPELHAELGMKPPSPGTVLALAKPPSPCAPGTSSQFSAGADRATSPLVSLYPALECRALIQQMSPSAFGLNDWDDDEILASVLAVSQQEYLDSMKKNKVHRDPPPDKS
# In short: as §1
# Chain of EIF3F (O00303 whole entry): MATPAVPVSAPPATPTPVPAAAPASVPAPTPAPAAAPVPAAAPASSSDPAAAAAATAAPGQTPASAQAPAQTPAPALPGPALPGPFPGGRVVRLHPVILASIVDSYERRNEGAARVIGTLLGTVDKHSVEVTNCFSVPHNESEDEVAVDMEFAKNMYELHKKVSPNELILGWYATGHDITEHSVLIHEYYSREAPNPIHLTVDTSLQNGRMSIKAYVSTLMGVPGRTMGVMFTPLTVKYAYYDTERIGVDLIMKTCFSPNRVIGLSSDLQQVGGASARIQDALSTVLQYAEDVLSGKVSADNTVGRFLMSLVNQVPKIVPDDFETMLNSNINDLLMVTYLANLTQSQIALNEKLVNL
# Chain of OTUB1 (Q96FW1 whole entry): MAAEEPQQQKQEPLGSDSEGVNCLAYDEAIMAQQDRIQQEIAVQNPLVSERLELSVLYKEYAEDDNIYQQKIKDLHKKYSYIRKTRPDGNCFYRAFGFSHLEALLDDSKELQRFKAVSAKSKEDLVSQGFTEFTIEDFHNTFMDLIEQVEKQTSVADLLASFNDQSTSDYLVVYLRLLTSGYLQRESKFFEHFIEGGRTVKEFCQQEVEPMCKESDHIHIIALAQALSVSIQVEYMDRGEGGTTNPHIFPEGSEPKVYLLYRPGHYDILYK
# Chain of ATXN3 (P54252 whole entry): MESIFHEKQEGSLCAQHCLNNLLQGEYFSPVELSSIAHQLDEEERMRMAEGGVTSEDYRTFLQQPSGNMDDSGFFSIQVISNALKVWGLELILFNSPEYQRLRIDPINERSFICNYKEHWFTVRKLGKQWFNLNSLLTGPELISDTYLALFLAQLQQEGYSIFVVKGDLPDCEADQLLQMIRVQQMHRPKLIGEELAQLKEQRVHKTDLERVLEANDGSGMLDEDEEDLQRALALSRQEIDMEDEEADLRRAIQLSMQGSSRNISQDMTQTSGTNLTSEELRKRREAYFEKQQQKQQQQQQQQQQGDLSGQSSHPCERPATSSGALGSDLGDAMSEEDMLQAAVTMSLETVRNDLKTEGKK
# Chain of EIF3H (O15372 whole entry): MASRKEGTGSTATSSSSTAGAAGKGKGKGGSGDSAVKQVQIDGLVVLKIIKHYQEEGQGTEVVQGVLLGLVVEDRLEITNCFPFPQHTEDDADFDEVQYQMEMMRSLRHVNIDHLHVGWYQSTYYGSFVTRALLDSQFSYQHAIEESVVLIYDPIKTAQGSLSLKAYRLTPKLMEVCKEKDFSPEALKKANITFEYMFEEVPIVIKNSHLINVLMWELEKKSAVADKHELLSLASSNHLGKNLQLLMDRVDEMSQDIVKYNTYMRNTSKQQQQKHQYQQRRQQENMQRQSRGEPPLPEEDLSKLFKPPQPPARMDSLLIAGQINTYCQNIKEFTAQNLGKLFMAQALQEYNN
structure (smiles),measurement,setting,value
O=C(CCl)NCc1ccc(N2CCOCC2)c(F)c1,log2 ratio of Biotin-Ahx-Ub-VS probe labelling,ALG13,-0.435
same,log2 ratio of Biotin-Ahx-Ub-VS probe labelling,ATXN3,-0.0444
same,log2 ratio of Biotin-Ahx-Ub-VS probe labelling,BAP1,-2.54 (active)
same,log2 ratio of Biotin-Ahx-Ub-VS probe labelling,EIF3F,-0.139
same,log2 ratio of Biotin-Ahx-Ub-VS probe labelling,EIF3H,-0.335
same,log2 ratio of Biotin-Ahx-Ub-VS probe labelling,FAM105A,0.388
same,log2 ratio of Biotin-Ahx-Ub-VS probe labelling,OTUB1,-0.0261
same,log2 ratio of Biotin-Ahx-Ub-VS probe labelling,OTUD4,-0.0414
same,log2 ratio of Biotin-Ahx-Ub-VS probe labelling,OTUD5,0.0267

# Source: the supplement of paper PMC11732987, “Enantioselective OTUD7B fragment discovery through chemoproteomics screening and high-throughput optimisation” (Communications Chemistry, 2025)
